# ABHD5-PLIN5 inh: ABHD5-PLIN5 protein interaction inhibition; Split G. princeps luciferase complementation, luminescence, 4 h; inhibition, % at 4 µM; hit rate 0.78% among 360,000;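 active = inhibition above the mean inhibition across every tested compound plus 3 SD, cut at about 22% in these data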;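 also: 0% = DMSO only wells and the 100% control is not disclosed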
# Target sequence (Q00G26 whole entry, looked up): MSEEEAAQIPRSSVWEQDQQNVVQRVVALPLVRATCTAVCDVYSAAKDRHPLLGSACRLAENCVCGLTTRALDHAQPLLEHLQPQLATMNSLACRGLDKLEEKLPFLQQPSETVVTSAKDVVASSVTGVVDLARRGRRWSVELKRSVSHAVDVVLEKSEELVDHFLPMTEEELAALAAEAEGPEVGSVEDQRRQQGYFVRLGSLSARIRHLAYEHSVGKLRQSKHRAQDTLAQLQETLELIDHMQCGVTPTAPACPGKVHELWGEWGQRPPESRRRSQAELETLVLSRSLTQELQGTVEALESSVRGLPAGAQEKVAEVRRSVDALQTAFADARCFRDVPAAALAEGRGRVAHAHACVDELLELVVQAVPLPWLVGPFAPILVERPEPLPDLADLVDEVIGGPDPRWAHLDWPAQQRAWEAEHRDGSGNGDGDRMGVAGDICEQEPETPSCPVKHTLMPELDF
# Target sequence (Q8WTS1 whole entry, looked up): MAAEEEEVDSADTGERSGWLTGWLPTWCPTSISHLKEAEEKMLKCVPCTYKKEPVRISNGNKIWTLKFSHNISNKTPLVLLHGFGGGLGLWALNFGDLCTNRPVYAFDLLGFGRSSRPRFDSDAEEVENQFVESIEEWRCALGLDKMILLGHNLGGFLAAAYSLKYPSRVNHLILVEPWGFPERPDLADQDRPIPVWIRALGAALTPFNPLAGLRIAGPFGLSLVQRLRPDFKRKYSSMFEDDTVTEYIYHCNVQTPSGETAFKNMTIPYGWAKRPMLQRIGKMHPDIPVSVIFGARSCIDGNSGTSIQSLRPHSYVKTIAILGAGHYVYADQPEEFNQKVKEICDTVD
# HIF-2a block: inhibitors of HIF-2a | inhibition, % at 18.8 µM | 786-0 RCC cells HIF-2a reporter, luciferase luminescence, overnight | hit rate 0.72% among 360,000;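 active = inhibition of the luminescence signal of 40% or more relative to plate controls, in a single-dose primary screen at 18.75 µM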
# Peg3 promoter: reduces Peg3 promoter-driven luciferase expression in HeLa. HeLa PEG-Prom luciferase reporter, luminescence, overnight. inhibition, % at 20 µM. hit rate 1.7% among 360,000;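 active = inhibition of at least 50% at 20 µM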
# TRPM1 prom inh: inhibitors of MITF-driven TRPM1 promoter in melanoma cells; SK-MEL-5 TRPM1 promoter luciferase, 24 h; inhibition, % at 12.5 µM; hit rate 0.83% among 330,000;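 active = mean inhibition across replicates of 60% or more, whatever share of single replicates reaches that level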
# KKLEB tox: counter-screen for CF NF-kB inhibitors: cytotoxicity. KKLEB CF airway cells viability, ATPlite luminescence, overnight; active compounds read low; cells stimulated with P. aeruginosa culture filtrate. activity change (cytotoxicity), % at 5 µM. hit rate 0.36% among 360,000. AID 602141;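 active = corrected activity change at or below -50% at 5 µM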
# CF NFkB inh: cystic fibrosis NF-kB activation inhibition; hit rate 0.86% among 360,000; KKLEB NF-kB-GFP reporter, PAF-induced, GFP fluorescence overnight; inhibition, % at 5 µM;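 active = at least 50% inhibition at 5 µM, scaled per plate between neutral and stimulator controls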;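 also: PAF is a Pseudomonas aeruginosa culture filtrate used as stimulus; plate controls were PAF-stimulated DMSO wells for no effect and unstimulated DMSO wells for full effect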
# * = called active by the depositor; nt = not tested or not shown. Sampled rows, rich in hits. Any-hit rate of the full collection: about 3.1%.
SMILES,ABHD5-PLIN5 inh,HIF-2a block,Peg3 promoter,TRPM1 prom inh,KKLEB tox,CF NFkB inh
CN1CCN(Cc2c(C(=O)N/N=C/c3cccc(Br)c3)nnn2-c2nonc2N)CC1,8.5,8.2,41.3,76.6*,-10.2,-27.5
COc1ccccc1CNC(=O)N/C=C/c1ccc(Cl)cc1,-0.1,6.9,-4.3,5.4,-11.2,12.5
CC(=O)c1cc(C#N)c(SCc2ccc([N+](=O)[O-])cc2)nc1C,-1.2,7.4,20.4,-5.8,-6.2,14.2
CCOc1ccc(-c2c(C(=O)N/N=C/c3cccc(Br)c3)nnn2-c2nonc2N)cc1,5.6,1.9,56.3*,2.6,-35.1,38.1
COc1cccc(O)c1CN1CCC(C(=O)Nc2ccc(-c3cccc(C)c3)cc2)CC1,7.5,-4.5,105.6*,34.2,-31.6,20.4
CCOC(=O)CSc1nc(Cc2ccccc2)nc2ccccc12,-1.2,21.8,11.1,1.4,4.7,8.0
CC(C)NC(=O)CN(C(=O)CCC(=O)Nc1nccs1)c1ccc(C(C)C)cc1,-1.5,25.4,20.1,1.3,-15.9,-8.2
Cn1c(=O)c2c(SCC(=O)N3CCCc4ccccc43)nc(C3CC3)nc2n(C)c1=O,0.5,20.4,51.8*,8.4,-7.6,-19.9
CCCCC(O)(c1ccc(OC)cc1)C(CN1CCOCC1)c1ccccc1 (centres undefined),5.4,28.6,52.1*,-7.0,-6.6,8.0
O=C(N[C@@H]1C/C=C\C[C@H](CC(=O)N(CCO)Cc2ccccc2)C(=O)N[C@@H](Cc2ccccc2)COC1=O)OCC1c2ccccc2-c2ccccc21,9.1,-2.1,67.9*,4.0,-4.0,4.9
CCN(CC)CCNC(=O)c1nn(-c2ccc(Cl)cc2)c2c1CCc1cc(OC)ccc1-2,3.8,-21.7,94.2*,14.1,-5.7,18.9
CC(C)C[C@H]1CNC(=S)N1CC1CCCN1C[C@H](CC(C)C)N1C[C@H](Cc2ccc(O)cc2)N(CC2CCCCCC2)C1=S (some centres undefined),0.5,-27.3,87.3*,10.7,-1.0,39.4
COc1ccccc1S(=O)(=O)c1ccccc1[N+](=O)[O-],-1.5,12.0,-1.2,-4.8,-16.4,7.7
CCc1cc2c(=O)[nH]c(-c3ccccn3)nc2s1,-3.1,-75.7,96.2*,32.0,2.6,-26.7
COC(=O)Cn1c(=NC(=O)c2cc(-c3cccs3)nc3ccccc23)sc2cc(S(N)(=O)=O)ccc21,25.8*,-23.4,16.4,3.4,17.6,-25.7
O=C(Nc1ccc2c(c1)OCCO2)c1cccc2nc3ccccc3nc12,3.5,-71.3,42.3,73.1*,0.6,-33.7
NC(=O)c1ccc(Nc2nc(C(N)COCc3ccccc3)cs2)cc1 (centres undefined),8.8,-1.4,11.0,nt,-4.0,21.2
CCN1/C(=C/c2ccc3cccc(C)c3[n+]2CC)Sc2ccccc21,14.7,11.0,55.7*,72.2*,-37.9,-88.8
Nc1cnc(Nc2ccc(Br)cc2)nc1N,-8.4,-153.5,-177.5,-70.1,-6.0,2.0
COc1cc2c(cc1[N+](=O)[O-])-c1ccc([N+](=O)[O-])cc1C2=NO,0.8,-38.1,52.0*,nt,14.3,-186.9
C(=C\c1nc(N2CCCC2)c2ccccc2n1)/c1ccccc1,2.0,-77.6,103.3*,2.0,-5.0,-87.0
CCN1CCN(C(C(=O)NC2CCCCC2)c2ccnc3ccccc23)CC1 (centres undefined),1.1,8.3,16.2,nt,-0.2,-5.0
O=C(Nc1nc(-c2ccco2)c(-c2ccco2)s1)c1c(F)cccc1Cl,33.4*,-7.5,-4.5,nt,5.9,8.7
CCOC(=O)[C@]12CCC=C1N(Cc1ccco1)C(=O)[C@H](CC(=O)NCCCN1CCCC1=O)C2,5.5,3.8,nt,nt,nt,nt
CCOC(=O)N1CCN(S(=O)(=O)c2ccc(C(=O)Nc3nnc(C4CC4)o3)cc2)CC1,-4.3,16.4,-3.9,-8.1,-4.8,-8.9
SMILES,ABHD5-PLIN5 inh,HIF-2a block,Peg3 promoter,TRPM1 prom inh,KKLEB tox,CF NFkB inh
Cc1ccc(S(=O)(=O)N(C(=O)c2ccncc2)c2ccc(OC(=O)c3ccncc3)cc2)c(C)c1,6.0,24.1,52.5*,6.6,-50.5*,71.6*
Oc1c(Cl)cc(Cl)cc1/C=N/Nc1ncc(Br)cn1,-5.4,6.0,37.7,66.4*,-4.9,30.3
NC(Cc1ccc(C(F)(F)F)cc1)c1csc(NC(=O)Nc2ccccc2Oc2ccccc2)n1 (centres undefined),-10.0,19.2,97.9*,nt,-21.6,15.0
Cc1ccc2oc(C(Cl)(Cl)Cl)cc(=O)c2c1,5.5,33.1,63.4*,67.5*,-31.0,43.4
Cc1c(N=C2C=CC(=O)c3ccccc32)c(=O)n(-c2ccccc2)n1C,-9.6,-58.0,46.8,70.9*,3.3,14.8
c1ccc2c(c1)CCN(c1ncnc3nc[nH]c13)C2,-3.6,0.1,10.3,nt,-4.3,16.7
CCN(CC)c1ccc(N2C(=O)/C(=C/c3cccnc3)SC2=S)cc1,-8.0,8.3,11.5,12.1,-39.0,56.3*
COC(=O)C(CSCc1ccccc1)NC(=O)CSc1nc(N)cc(=O)[nH]1 (centres undefined),-0.7,14.2,14.6,-8.2,-1.0,12.7
CC(C)C(NS(=O)(=O)c1cccc2nsnc12)C(=O)NC1CCCCC1C (centres undefined),-1.1,13.8,6.6,0.0,-7.0,13.1
O=C1NC[C@@H](CCCCN2C[C@H](Cc3ccc(O)cc3)N(CCc3ccccc3)C(=O)C2=O)N(CCc2ccccc2)C1=O,12.8,9.1,nt,nt,nt,nt
CC(=O)Nc1ccc(OCC(O)CN2C(C)(C)CC(O)CC2(C)C)cc1 (centres undefined),13.2,19.4,0.7,7.6,-5.6,7.3
CC1=CC(C)(C)N(S(=O)(=O)c2ccc(F)cc2)c2ccccc21,-11.8,16.3,29.9,34.4,-29.2,30.2
C#CCOCCOCCOCCNc1nc(N2CCN(C(=O)CCCCCCCCCCNC(=O)[C@H]([C@@H](C)CC)n3cc(CCCCCN)nn3)CC2)nc(N2CCN(C(=O)CCCCCCCCCCNC(=O)[C@H]([C@@H](C)CC)n3cc(CCCCN=C(N)N)nn3)CC2)n1,59.3*,-4.3,71.0*,98.7*,12.7,-46.2
Cc1ccc(-c2cc(NC(=O)CCl)n(-c3ccccc3)n2)cc1,8.2,-179.8,37.2,-12.2,-13.6,-48.5
Cc1ccc(-c2cccc(-c3cc(=O)oc4ccc(C(C)(C)C)cc34)c2)cc1,-6.7,2.3,11.3,-4.2,-7.5,35.2
O=C(OCn1ncc(Br)c(Br)c1=O)c1ccc(F)cc1,14.3,92.6*,108.9*,85.2*,-103.6*,93.4*
O=C1NC(Cc2ccccc2)c2nc3ccc(Cl)cc3c(=O)n2-c2ncccc21 (centres undefined),-1.1,1.8,1.2,nt,-27.4,-12.0
C#CCOCCOCCOCCNc1nc(N2CCN(C(=O)[C@H](CCCCN)n3cc([C@@H](N)C(C)CC)nn3)CC2)nc(N2CCN(C(=O)[C@H](Cc3cc4ccccc4[nH]3)n3cc([C@@H](N)CC(C)C)nn3)CC2)n1 (some centres undefined),24.1*,14.6,-4.6,3.1,19.3,-6.2
CCC1(O)C(=O)OCc2c1cc1n(c2=O)Cc2cc3c(N)cccc3nc2-1 (centres undefined),-5.9,36.6,68.5*,71.8*,-16.7,85.9*

# Screens deposited in PubChem BioAssay by several laboratories.
